The target in one experiment is T1, Tyrosine-protein kinase receptor TYRO3 (Homo sapiens) (UniProt Q06418).
T1 sequence (whole entry): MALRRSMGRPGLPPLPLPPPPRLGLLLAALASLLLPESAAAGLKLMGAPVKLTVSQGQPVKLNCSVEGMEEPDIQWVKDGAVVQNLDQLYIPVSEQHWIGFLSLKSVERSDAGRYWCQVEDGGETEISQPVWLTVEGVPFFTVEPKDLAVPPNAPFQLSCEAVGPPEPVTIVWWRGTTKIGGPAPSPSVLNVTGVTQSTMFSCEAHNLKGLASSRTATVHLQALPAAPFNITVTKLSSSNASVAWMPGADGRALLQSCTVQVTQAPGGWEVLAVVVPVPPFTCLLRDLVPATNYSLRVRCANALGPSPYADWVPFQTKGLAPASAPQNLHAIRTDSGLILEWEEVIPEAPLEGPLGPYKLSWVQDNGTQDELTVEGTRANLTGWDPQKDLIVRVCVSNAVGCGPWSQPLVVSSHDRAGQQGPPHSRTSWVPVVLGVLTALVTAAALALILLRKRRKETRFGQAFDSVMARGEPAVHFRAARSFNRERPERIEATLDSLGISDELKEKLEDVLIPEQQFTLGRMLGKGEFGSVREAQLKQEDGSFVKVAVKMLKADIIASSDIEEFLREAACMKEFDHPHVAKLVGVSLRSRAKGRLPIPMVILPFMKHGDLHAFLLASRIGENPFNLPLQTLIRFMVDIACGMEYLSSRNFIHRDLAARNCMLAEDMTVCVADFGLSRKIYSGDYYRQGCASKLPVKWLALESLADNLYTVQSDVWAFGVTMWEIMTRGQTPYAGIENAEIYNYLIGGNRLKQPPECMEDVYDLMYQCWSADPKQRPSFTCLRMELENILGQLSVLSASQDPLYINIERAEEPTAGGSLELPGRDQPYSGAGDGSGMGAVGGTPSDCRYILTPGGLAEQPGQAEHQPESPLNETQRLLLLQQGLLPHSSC
The conditions noted are these: at 1 µM.
For orientation: residual activity means the signal under treatment as a percentage of the control signal. As to `CCN(CC)CCCCN1c2ccccc2Oc2ccc(Cl)cc21`, the residual activity turned out to be 108%.
Take `c1ccc(-c2n[nH]c3c2oc2ccccc23)cc1`: the residual activity turned out to be 79%.
With `Cc1nc2cc3nc(-c4cccs4)cnc3cc2n1C`, the residual activity is 98%.
On to `Cc1cc(Nc2nc(-c3ccccc3)nc3ccccc23)n[nH]1`, for which the residual activity worked out at 98%.
`Oc1ccc(Nc2nc(-c3ccc(Cl)cc3)cs2)cc1`: the residual activity is 97%.
For `CC(=O)O/N=C1\C(=C2\C(=O)Nc3cc(Br)ccc32)Nc2ccccc21`, the residual activity worked out at 100%.
Consider `Oc1ccc(-c2nc(-c3ccc(F)cc3)c(-c3ccncc3)[nH]2)cc1`, for which the residual activity is 103%.
As to `COc1cc2ncnc(N3CCN(C(=O)Nc4ccc(Oc5ccccc5)cc4)CC3)c2cc1OC`, the residual activity was found to be 97%.
As to `COc1cc2ncnc(Nc3ccc(NC(=O)c4ccccc4)cc3)c2cc1OC`, the residual activity is 94%.
For the compound `O=C1NC(=O)c2cc(Nc3ccc(F)cc3)c(Nc3ccc(F)cc3)cc21`, the residual activity came to 94%.
`COc1cc2ncc(-c3ccccc3)nc2cc1OC`: the residual activity turned out to be 96%.
For `COc1cc2ncnc(Nc3ccc(Oc4ccccc4)cc3)c2cc1OC`, the residual activity worked out at 14%.
With `NC(=O)c1ccc2[nH]c(-c3ccc(Oc4ccc(Cl)cc4)cc3)nc2c1`, the residual activity is 106%.
With `CC(C)n1cnc2c(NCc3ccccc3)nc(NCCCO)nc21`, the residual activity was 105%.
`c1ccc(-c2n[nH]cc2-c2ccnc3ccccc23)nc1`: the residual activity is 93%.
Regarding `CC#CC(=O)Nc1cc2c(Nc3ccc(F)c(Cl)c3)ncnc2cn1`, the residual activity was determined as 85%.
As for `CC(=O)c1ccc(N2CCOCC2)cc1O`, the residual activity was 86%.
For the compound `Oc1n[nH]c2nnc(-c3c(-c4ccccc4)nn4ccccc34)cc12`, the residual activity was found to be 109%.
As for `c1ccc2c(-c3ccncc3)c[nH]c2c1`, the residual activity was determined as 91%.
For `Nc1n[nH]c2nnc(-c3c(-c4ccccc4)nn4ccccc34)cc12`, the residual activity came to 102%.
On the same count and under the same terms, under `O=C1NC(=O)/C(=C\c2ccc3nccnc3c2)S1` stands 89%.
As for `COc1cccc(-c2cc(=O)c3ccccc3o2)c1N`, the residual activity was found to be 78%.
Take `CO[C@H]1[C@@H](OC)C[C@H](C)[C@@H](OC)C2=CC(=O)C=C(NC(=O)/C(C)=C/C=C/[C@H](OC)[C@@H](OC(N)=O)/C(C)=C/[C@@H]1C)C2=O`: the residual activity came out at 86%.
With `Cc1cccc(-c2[nH]c(C(C)(C)C)nc2-c2ccc3c(c2)OCO3)n1`, the residual activity was 97%.
Regarding `C[C@@H](N)[C@H]1CC[C@H](C(=O)Nc2ccncc2)CC1`, the residual activity worked out at 123%.
As for `O=C1Nc2ccccc2/C1=C1/Nc2ccccc2/C1=N\OCCC(O)CO` (configuration not stated), the residual activity is 52%.
For the compound `N#CCCc1ccc2c(c1)-c1[nH]c3ccc([N+](=O)[O-])cc3c1CC(=O)N2`, the residual activity was determined as 75%.
Still for that read-out and setting: with `CC(C)n1cnc2/c(=N/c3cccc(Cl)c3)nc(NCCO)[nH]c21` the figure was 118%; with `N#C/C(=C(\N)Sc1ccc(N)cc1)c1ccccc1C(F)(F)F`, 103%.
The same measure, in the same setting: with `Cn1nc2c3c(cccc31)C(=O)c1ccccc1-2` the figure was 96%.

The next experiment deals with T1, Tyrosine-protein kinase receptor TYRO3 (Homo sapiens). Conditions: at 10 µM.
For the compound `CCN(CC)CCCCN1c2ccccc2Oc2ccc(Cl)cc21`, the residual activity was determined as 108%.
As for `c1ccc(-c2n[nH]c3c2oc2ccccc23)cc1`, the residual activity turned out to be 62%.
Regarding `Cc1nc2cc3nc(-c4cccs4)cnc3cc2n1C`, the residual activity amounted to 79%.
Turning to `Cc1cc(Nc2nc(-c3ccccc3)nc3ccccc23)n[nH]1`, the residual activity was determined as 53%.
Still for that read-out and setting: under `Oc1ccc(Nc2nc(-c3ccc(Cl)cc3)cs2)cc1` stands 96%.
In the case of `CC(=O)O/N=C1\C(=C2\C(=O)Nc3cc(Br)ccc32)Nc2ccccc21`, the residual activity amounted to 98%.
On the same count and under the same terms, under `CCN(CC)C(=O)c1ccc(Nc2nc(OCC3CCCCC3)c3nc[nH]c3n2)cc1` stands 53%.
Consider `CO[C@@H]1[C@H](N(C)C(=O)c2ccccc2)C[C@H]2O[C@]1(C)n1c3ccccc3c3c4c(c5c6ccccc6n2c5c31)C(=O)NC4`, for which the residual activity turned out to be 84%.
Turning to `Oc1ccc(-c2nc(-c3ccc(F)cc3)c(-c3ccncc3)[nH]2)cc1`, the residual activity amounted to 81%.
Still for that read-out and setting: under `CN(C)CCCn1cc(C2=C(c3c[nH]c4ccccc34)C(=O)NC2=O)c2ccccc21` stands 76%; under `COc1cc2ncnc(N3CCN(C(=O)Nc4ccc(Oc5ccccc5)cc4)CC3)c2cc1OC`, 95%; under `COc1cc2ncnc(Nc3ccc(NC(=O)c4ccccc4)cc3)c2cc1OC`, 76%.
Turning to `O=C1NC(=O)c2cc(Nc3ccc(F)cc3)c(Nc3ccc(F)cc3)cc21`, the residual activity came out at 97%.
For the compound `COc1cc2ncc(-c3ccccc3)nc2cc1OC`, the residual activity amounted to 98%.
Consider `COc1cc2ncnc(Nc3ccc(Oc4ccccc4)cc3)c2cc1OC`, for which the residual activity stood at 7%.
For the compound `NC(=O)c1ccc2[nH]c(-c3ccc(Oc4ccc(Cl)cc4)cc3)nc2c1`, the residual activity was 97%.
Regarding `CC(C)n1cnc2c(NCc3ccccc3)nc(NCCCO)nc21`, the residual activity amounted to 101%.
Take `c1ccc(-c2n[nH]cc2-c2ccnc3ccccc23)nc1`: the residual activity was 75%.
For `CC#CC(=O)Nc1cc2c(Nc3ccc(F)c(Cl)c3)ncnc2cn1`, the residual activity was 82%.
Regarding `CC(=O)c1ccc(N2CCOCC2)cc1O`, the residual activity came to 106%.
Still for that read-out and setting: under `Oc1n[nH]c2nnc(-c3c(-c4ccccc4)nn4ccccc34)cc12` stands 97%.
Same read-out and setting: with `c1ccc2c(-c3ccncc3)c[nH]c2c1` the figure was 97%; with `Nc1n[nH]c2nnc(-c3c(-c4ccccc4)nn4ccccc34)cc12`, 99%.
On the same count and under the same terms, with `O=C1NC(=O)/C(=C\c2ccc3nccnc3c2)S1` the figure was 92%; with `COc1cccc(-c2cc(=O)c3ccccc3o2)c1N`, 122%; with `CO[C@H]1[C@@H](OC)C[C@H](C)[C@@H](OC)C2=CC(=O)C=C(NC(=O)/C(C)=C/C=C/[C@H](OC)[C@@H](OC(N)=O)/C(C)=C/[C@@H]1C)C2=O`, 101%.
Turning to `C[C@@H](N)[C@H]1CC[C@H](C(=O)Nc2ccncc2)CC1`, the residual activity turned out to be 124%.
On to `O=C1Nc2ccccc2/C1=C1/Nc2ccccc2/C1=N\OCCC(O)CO` (configuration not stated), for which the residual activity was found to be 46%.
The same measure, in the same setting: under `N#CCCc1ccc2c(c1)-c1[nH]c3ccc([N+](=O)[O-])cc3c1CC(=O)N2` stands 59%; under `CC(C)n1cnc2/c(=N/c3cccc(Cl)c3)nc(NCCO)[nH]c21`, 51%.
Turning to `N#C/C(=C(\N)Sc1ccc(N)cc1)c1ccccc1C(F)(F)F`, the residual activity turned out to be 98%.
Regarding `Cn1nc2c3c(cccc31)C(=O)c1ccccc1-2`, the residual activity was found to be 97%.

The values above are taken from ChEMBL document CHEMBL2218924, “A broad activity screen in support of a chemogenomic map for kinase signalling research and drug discovery” (Biochem J, 2013).
